# Bioassay records from PubChem.
# Hits are enriched below; roughly 11% of the tested compounds scored in any of these assays.
# ALDH1A1 block = blocks purified human ALDH1A1 activity; Potency, µM (titrated, usually from 75.3 µM), most hits filed as inhibitors; AID 1030; P00352; 7.3% of 220,000 active; Purified ALDH1A1, NADH fluorescence, propionaldehyde substrate
# PNC assembly inh = inhibitors of perinucleolar compartment assembly; AID 2417; activity change (PNC), negative = inhibition, % at 10 µM; PC3M PTB-GFP, PNC prevalence imaging, 16 h; hits give low values; 3.1% of 140,000 active;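 active = readout at or below -70, meaning at least 70% loss of cells showing the perinucleolar compartment, a nuclear body marking cancer cells; inconclusive = readout between -30 and a set limit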
#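 Read-out is percentage of cells bearing a perinucleolar compartment, from automated 20x imaging of fixed, Hoechst-stained PC3M PTB-GFP cells. Cells were seeded 4 h, then exposed 16 h to compound (23 nl of library stock) in duplicate plates.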
# HPGD block = HPGD (human) dehydrogenase inhibition. P15428. purified HPGD, NADH fluorescence kinetic, PGE2 substrate. Potency, µM, actives largely listed as inhibitors. 4.3% of 150,000 active. AID 894
# Target sequence (P15428 whole entry, looked up): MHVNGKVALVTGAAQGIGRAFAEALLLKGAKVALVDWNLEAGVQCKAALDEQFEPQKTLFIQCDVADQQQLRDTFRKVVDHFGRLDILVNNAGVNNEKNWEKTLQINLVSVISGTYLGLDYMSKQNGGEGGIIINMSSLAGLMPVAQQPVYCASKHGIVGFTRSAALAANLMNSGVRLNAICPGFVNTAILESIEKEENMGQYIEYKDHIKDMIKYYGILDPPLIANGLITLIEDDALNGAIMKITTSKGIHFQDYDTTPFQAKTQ
#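 NADH formation kinetics: reaction with 30 uM PGE2 and 1 mM NAD+ (final), 20 nM enzyme, Tris-HCl pH 8 with Tween 20, after 15 min compound preincubation at room temperature. Fluorescence change, last versus first of five reads.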
# Numbers stand for hits; – = inactive; ? = inconclusive; · = not tested or not shown; [ ] = dose if it differs, or a comment. Unless noted, calls come from the whole dose curve; as a rule, active = well fitted inhibition curve with a large enough effect (not every such curve was filed as active); inconclusive = small, poorly fitted or top-dose-only effect, or another doubt; inactive = no such curve, though single readings can be large or run the other way.
SMILES,ALDH1A1 block,PNC assembly inh,HPGD block
CC(=O)CSc1nnc(-c2ccncc2)n1C,–,–,–
CN1CCN(C(=S)NC(=O)c2ccco2)CC1,–,·,·
O=C(c1ccc(F)cc1)n1c(NCc2ccccc2)n[nH]c1=S,–,·,·
Cn1cnnc1SCC(=O)NCc1ccccc1,–,·,·
O=C(Nc1ccc2c(c1)OCCO2)c1ccc(NC(=O)C2CCCO2)cc1 (centres undefined),?,?,–
CC[C@@H](C)C(N)c1cn([C@@H](CCC(=O)O)C(=O)N2CCNCC2)nn1 (some centres undefined),–,·,·
Cc1nn(-c2ccccn2)c2c1C(=O)C(Br)CC2 (centres undefined),11µM,·,·
COC(=O)C1=C(C)N(CCc2ccccc2)C(=O)/C1=C\c1ccco1,?,?,–
Cc1cccc(NC(=O)CSc2nnc([C@@H](N)Cc3ccccc3)o2)c1C,?,–,–
O=C(N/N=C/c1ccc(N2CCOCC2)s1)c1ccccc1Br,14.1µM,·,·
COc1ccc(N=C(C)C2=C(O)COC2=O)cc1,–,?,–
Cc1ccc(-c2cc(NC(=O)CCl)n(-c3ccccc3)n2)cc1,0.5µM,?,–
Cc1ccccc1-c1c(C)oc2cc(O)ccc2c1=O,?,–,?
CCN(CC)CCCCCOc1ccccc1OC,0.028µM,–,–
Cc1ccc(C(=O)O[C@H](C(=O)O)[C@@H](OC(=O)c2ccc(C)cc2)C(=O)O)cc1 (tested in a mixture with another compound),–,·,–
Oc1c(C(Nc2ccccn2)c2cccnc2)cc(Cl)c2cccnc12 (centres undefined),?,–,–
CC1(C)Cc2nc3sc4c(=O)[nH]cnc4c3cc2CS1,14µM,–,?
Cc1sc2nc(CN(C(=O)NC3CCCCC3)C3CCCC3)[nH]c(=O)c2c1C,–,–,–
CSc1nsc(SCc2ccc(F)cc2)n1,–,–,–
O=C(NCCC1=CCCCC1)C(=O)NCC1OCCCN1S(=O)(=O)c1cc(F)ccc1F (centres undefined),–,·,·
Cc1nc(N2CCC(C)CC2)c2c(C)c(C(=O)Nc3ccc(C)c(F)c3)sc2n1,–,·,·
Cc1c(N2C(=O)CS/C2=N\N=C\c2ccc(Br)cc2)c(=O)n(-c2ccccc2)n1C,–,–,–
c1ccc(-c2nn3nnnc3c3ccccc23)cc1,–,–,–
CCCCc1ccc(-c2csc(/C(C#N)=C/c3ccc(C)o3)n2)cc1,–,–,–
COc1cccc(C(C(=O)NCc2ccco2)N(C(=O)Cn2nnc3ccccc32)C2CC2)c1OC (centres undefined),–,–,–
SMILES,ALDH1A1 block,PNC assembly inh,HPGD block
O=S(=O)(Nc1ccc(S(=O)(=O)N2CCCCC2)cc1)c1ccc(Br)s1,1.4µM,–,–
COCCn1c(SCC(=O)N2CCc3ccccc3C2)nc2ccccc2c1=O,–,–,–
O=C(CSc1ccc2c(c1)OCCO2)NC(=O)NC1CCCC1,–,-117,–
c1ccc(-c2noc(CC3CCCCC3)n2)nc1,–,·,·
O=C(CSc1nccn1-c1ccccc1)c1ccc(Cl)cc1,?,-100,–
CCOC(=O)/C(=N\O)C1=NC(C)(C)Cc2ccccc21,–,–,–
CC(C)(C)c1ccc(C(=O)Nc2ccc(N3CCOCC3)cc2)cc1,–,–,–
O=C(NCc1n[nH]c(=S)n1-c1ccc(Br)cc1)c1cccs1,–,·,·
COC(=O)N1CC=CC1(C)C(=O)NCC1CC1 (centres undefined),–,·,–
O=C(CN(C1CCCCC1)S(=O)(=O)c1ccc(Br)cc1)NCc1ccncc1,–,·,·
CCN1C(=O)/C(=C\C(=O)c2cccs2)c2cc(Br)ccc21,11.2µM,·,·
CN(Cc1ccccc1)C(=O)[C@H]1CCC(=O)N1Cc1ccco1,–,?,–
CCOc1cccc(/C(O)=C2/C(=O)C(=O)N(CCOC)C2c2ccco2)c1 (centres undefined),25µM,–,–
COC(=O)c1ccc(N2C(=O)CC(N3CCN(C(=O)c4ccco4)CC3)C2=O)cc1 (centres undefined),13µM,–,–
COc1ccc2[nH]cc(CCNc3ncncc3-c3cccc(C#N)c3)c2c1,–,·,·
O=C1N=C(N2CCC(Cc3ccccc3)CC2)S/C1=C/c1cn[nH]c1-c1ccccc1,–,–,25µM
CCC(Sc1nc(N)c(NC(=O)c2ccc(OC)c(OC)c2)c(=O)[nH]1)C(=O)OC (centres undefined),–,?,–
